ChEMBL document CHEMBL3988442, “University of Dundee, Small-Polar-MMV Screening Library” (2021)
Among all 48,000 compounds or so, about 13,000 (27%) showed an effect of 50% or more. The list shows a part of the results.

System: Wolbachia pipientis
Experiment: Anti-Wolbachia Cell-Based Screen
Type: functional
Set-up: scale not given: in the data most compounds retested in dose-response had high values
Conditions: 5 µM

Compound | Percent Effect
Cn1cc(CN2CCS(=O)(=O)C(C)(C)C2)cn1 | 112.3%
COc1ccc(CN(C)[C@@H]2CN(C(=O)c3ccnn3C)C[C@H]2O)cc1 | 97.48%
CC(C)C(=O)N1CCN(CCOc2cccc(C#N)c2)CC1 | 22.03%
CC1CN(Cc2ccccc2Cn2cccn2)CCN1C (stereo not given) | -6.674%
Cc1nn(C)c(N(C)C)c1CNCc1cccnc1OC(C)C | 107.9%
CC(C)(C)c1cn2c(n1)C(CNCc1ccccn1)CCC2 (stereo not given) | 10.69%
NC(=O)c1ccc(N2CCCCC2)c(NC(=O)c2cc(Br)ccc2F)c1 | 10.52%
Cc1nccn1-c1ccc(NC(=O)C2CCCN2Cc2c[nH]cn2)cc1 (stereo not given) | 1.287%
CC(C)N(Cc1cccnc1)C(=O)CSc1ccc(C#N)cc1 | -11.42%
Cc1nc(C)n(CC(C)C(=O)N2CCCN(C3CCCC3)CC2)n1 (stereo not given) | -15.63%
CN(Cc1ccco1)Cc1ccccc1CNC(=O)c1c[nH]nn1 | 2.895%
CN(Cc1cccnc1)CC1CC12CCN(Cc1nccs1)CC2 (stereo not given) | 11.24%
Cn1cc(C(NCc2ccc(F)cc2)c2cccc(F)c2)cn1 (stereo not given) | -2.157%
C/C=C(\C)CN1C[C@H](NC(=O)c2cc[nH]c2C)[C@@H](C2CC2)C1 | -10.95%
CN(C)C(=O)N1CCN(Cc2nnc(C(C)(C)C)o2)CC1 | 5.287%
C=C(C)CN(CC)Cc1nc(C(C)(C)C)no1 | 1.625%
CC(C)=CCC1(C(=O)O)CCCN(c2ccnc(C)n2)C1 (stereo not given) | -9.118%
NCC1Cc2cccc(-c3nccc(N4CCC(O)CC4)n3)c2O1 (stereo not given) | -9.933%
COCCNC(=O)c1nc(-c2cn(C)cn2)n2ccccc12 | 37.4%
CNC(=O)CN1CC[C@H]2CN(C(=O)c3ccccc3F)C[C@H]2C1.O=C(O)C(F)(F)F | 86.74%
CC(C)c1n[nH]c(C2CN(C(=O)CCn3ccccc3=O)CCO2)n1 (stereo not given) | 2.958%
NC(=O)CN1CC(O)c2ccccc2S1(=O)=O (stereo not given) | 96.32%
Cc1nc(C)n(CC2CCCN2Cc2ccccn2)n1 (stereo not given) | 5.197%
O=C(NC(Cc1ccsc1)c1nccs1)C1CCOCC1 (stereo not given) | -7.907%

Compound | Percent Effect
CC(=O)N1CCC(N2CC[C@H](c3nc4cc(F)ccc4o3)C2)CC1 | -6.986%
O=C(O)C(c1ccc2c(c1)OCCO2)N1CCCCCC1 (stereo not given) | -0.2284%
CCc1ncc2c(n1)CN(C(=O)CNC(=O)c1ccccc1)C2 | 27.82%
CCN1CCCC(C)(C(=O)NCCc2n[nH]c(=O)[nH]2)C1 (stereo not given) | 34.99%
CN(C)C(=O)N1CC2(CCOCC2)c2cc(NC(=O)CCO)ccc21 | -8.643%
O=C(NS(=O)(=O)c1cccc(F)c1)c1ccccc1F | -17.84%
Cc1nn(C)cc1NC(=O)CC1CCN(C(=O)Cc2ccccc2)CC1 | 152.2%
O=C(NC1CCCC1)C1Cc2nc(-c3ccsc3)sc2N1CC1CC1 (stereo not given) | 63.55%
CCS(=O)(=O)N1Cc2cncn2CC(C(=O)NCC2CC2)C1 (stereo not given) | 119.2%
Cc1n[nH]cc1CNC1(Cc2ccc(Br)cc2)CCCCC1 | 13.31%
COc1cnc(C2(O)CCN(C(=O)c3ccncc3)CC2)c(OC)n1 | -4.993%
Cc1cccc(CN2C[C@@H]3COC[C@]3(CNC(=O)c3ccsc3)C2)n1.O=C(O)C(F)(F)F.O=C(O)C(F)(F)F | 8.722%
COc1ccc(C2C3=C(CCCC3=O)Nc3nc(SC)nc(N)c32)cc1 (stereo not given) | 12.57%
Cc1ccc([C@H]2CN(CCO)C[C@@H]2NC(=O)CN2CCCCC2=O)o1 | 92.71%
CCc1ncc2c(n1)CN(Cc1cccc3c1OCCO3)CC2 | -19.5%
Cc1c[nH]nc1C1CCCCN1C(=O)CNS(C)(=O)=O (stereo not given) | 91.22%
O=C(O)C(F)(F)F.c1ccc(Cn2cc3c(n2)C(COCC2CC2)OCC3)nc1 (stereo not given) | -17.74%
CCn1cnnc1CNC(=O)N(C)Cc1ccc2c(c1)OCO2 | 127.8%
COCCO[C@H]1CCN(Cc2ccsc2)[C@H]1Cc1cccnc1.O=C(O)C(F)(F)F.O=C(O)C(F)(F)F | 103.2%
Nc1cc2c(nn1)CCN(C(=O)Cc1ccc3c(c1)CCCC3)C2 | -1.547%
Cc1cc(C(=O)N(C)Cc2ccoc2)c(NC(=O)C(C)(C)C)s1 | -2.438%
Cc1cccc2c1CCN(c1cc(N3CCCC3CO)ncn1)C2 (stereo not given) | 1.096%
CC[C@H]1N(Cc2ccc(OC)cc2)CCC[C@]12CCC(=O)N2C | 102.5%
CN1CCC(Cc2nc(-c3cnccn3)n(Cc3ccccc3)n2)CC1 | 21.66%

Compound | Percent Effect
CNC(=O)COc1nc(C(C)(C)C)no1 | -5.111%
Cc1occc1C(=O)NCC(=O)N1CCC(COc2ccccc2)CC1 | 1.262%
Cc1cc(NC(=O)CN2CCn3c(nnc3C3CC3)C2)n(C)n1 | -5.451%
O=C(C1CCOC1)N1C[C@@H]2CCN(C(=O)c3cscn3)[C@@H]2C1 (stereo not given in full) | 85.3%
CCCOC(C)C(=O)N1CCC(O)(c2ccc3nc(C)ccc3c2)CC1 (stereo not given) | -16.84%
Cc1ccnc(OCC(=O)N2CCN(c3ncccn3)CC2)n1 | 1.434%
COCCN(Cc1ccoc1)C(=O)c1ccccn1 | 112.1%
Cc1noc(CCCC(=O)NC(C)c2ccccn2)n1 (stereo not given) | -13.35%
O=C(O)C(F)(F)F.O=C(O)C(F)(F)F.c1cc(CN2CCC3(CCOCC3COCC3CC3)CC2)ccn1 (stereo not given) | -8.349%
O=C(Cc1cn2ccsc2n1)N(Cc1ccco1)CC1CCCO1 (stereo not given) | 1.448%
CNC(=O)NC(=O)CN1CCN(CC2CC2)c2ccccc21 | 5.416%
COCC(=O)N1CCC(c2nc3ccc(N4CCCC4)cn3n2)CC1.O=C(O)C(F)(F)F | -11.72%
CC(Cn1cccn1)NC(=O)NCc1ccc(S(C)(=O)=O)cc1 (stereo not given) | 102.2%
CCN1Cc2cc(F)ccc2N(C(C)=O)CCC1=O | 105.8%
CCn1cc(NC(=O)NCCc2ccc3c(c2)OCO3)cn1 | 124.8%
CN(C)Cc1ccnc(C2CN(Cc3c(F)cccc3F)CCO2)n1 (stereo not given) | 127%
O=C(CCc1cscn1)N1CCCC1c1noc(C2CC2)n1 (stereo not given) | 2.466%
Cn1cc(C(=O)CC2CCCN2C(=O)c2ccc(Cl)o2)cn1 (stereo not given) | 3.308%
O=C(O)[C@@H]1CN(C(=O)c2ccc3nccnc3c2)C[C@H]1c1ccncc1 | -8.549%
CN(C)C(=O)N[C@@H]1CN(Cc2ccc3c(c2)OCO3)[C@@H]2CCCO[C@@H]21.O=C(O)C(F)(F)F | -22.69%
CC1=C[C@@H](CN2CCC(CO)CC2)[C@H](C(C)C)C[C@H]1Cc1nnc(C)o1 | -9.335%
CC(=O)NCCNC(=O)NCC1Cc2ccccc2O1 (stereo not given) | 101.6%
